Compounds with a hit are over-represented: about 12% of the library has one in this group of screens.
PLK1 PBD block: PLK1 (human) polo-box domain binding inhibition | P53350 | Plk1 PBD binding of FITC phosphopeptide, fluorescence polarization | Potency, µM, inactives show max response, negative = inhibition, usual class: inhibitors | 360,000 tested, 2.8% active | AID 720504; also: potency is read from the fitted curve at half-maximal effect; series mostly up to about 57 µM; % is scaled to controls: 0 for no effect and ±100 for the full control effect; nearly all actives have a fitted effect of over 65% in size
Target sequence (P53350 whole entry, looked up, the tested form may be a part): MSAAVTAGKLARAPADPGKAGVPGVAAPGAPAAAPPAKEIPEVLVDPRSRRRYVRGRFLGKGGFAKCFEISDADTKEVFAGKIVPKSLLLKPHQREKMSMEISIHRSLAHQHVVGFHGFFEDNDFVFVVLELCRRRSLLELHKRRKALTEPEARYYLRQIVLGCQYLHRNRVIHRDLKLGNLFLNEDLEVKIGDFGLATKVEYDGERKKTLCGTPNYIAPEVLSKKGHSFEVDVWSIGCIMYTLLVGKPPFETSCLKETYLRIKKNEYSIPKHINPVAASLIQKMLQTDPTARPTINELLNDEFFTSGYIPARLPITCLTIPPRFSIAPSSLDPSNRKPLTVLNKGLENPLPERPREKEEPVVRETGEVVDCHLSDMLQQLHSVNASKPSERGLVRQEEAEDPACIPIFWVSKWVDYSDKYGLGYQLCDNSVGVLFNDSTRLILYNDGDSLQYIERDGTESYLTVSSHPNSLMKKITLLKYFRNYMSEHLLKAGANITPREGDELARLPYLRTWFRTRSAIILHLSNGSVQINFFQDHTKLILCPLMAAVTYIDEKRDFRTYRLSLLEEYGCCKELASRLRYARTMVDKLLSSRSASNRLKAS
BAZ2B inh: inhibitors of human BAZ2B bromodomain; Q9UIF8; AlphaScreen BAZ2B-H3K14Ac peptide displacement; Potency, µM (top dose mostly 114 µM), for the others: top-dose activity change, negative = inhibition, usual class: inhibitors; 360,000 tested, 4.4% active; AID 504333; also: potency is read from the fitted curve at half-maximal effect; % is scaled to controls: 0 for no effect and ±100 for the full control effect; nearly all actives have a fitted effect of over 60% in size
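Protein-peptide AlphaScreen: BAZ2B 50 nM, b-H3K14Ac 50 nM, 1x PBS pH 7.4 + 0.01% Tween-20. Preincubation 30 min RT; cpd 30 min RT (top 110 uM); beads 20 min RT, light-protected.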
JMJD2A Tudor: blocks the human JMJD2A Tudor domain; O75164; AID 504339; AlphaScreen JMJD2A-Tudor / H3K4me3 peptide binding; 390,000 tested, 4.4% active; Potency, µM (series often up to 114 µM), for inactives: at the top dose activity change, negative = inhibition, actives largely listed as inhibitors; also: potency is read from the fitted curve at half-maximal effect; % is scaled to controls: 0 for no effect and ±100 for the full control effect; nearly all actives have a fitted effect of over 50% in size
PI5P4K alpha inh: PI5P4K alpha (human) kinase inhibition; P48426; AID 652105; 330,000 tested, 1.2% active; PI5P4Kalpha enzyme, ADP-Glo luminescence, 60 min; hits give low values; max response, %; active = max response of -50% or lower; inconclusive = between -30% and -50%; inactive = -30% or higher; also: value at the top dose of about 77 µM; % is scaled to controls: 0 for no effect and ±100 for the full control effect
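Human PI5P4Kalpha with substrate in 0.038 M HEPES pH 7.4, 0.28 mM EGTA, 0.1% CHAPS, 5% DMSO; reaction started with 5 microM ATP (final), 60 min at room temperature. ADP formed read by ADP-Glo luminescence.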
HP1b binding inh: blocks HP1-beta chromodomain binding to methylated histone tails; Potency, µM (highest dose often 114 µM), without a hit: at the highest dose activity change, negative = inhibition, most hits filed as inhibitors; AID 540317; 390,000 tested, 0.56% active; AlphaScreen HP1-beta / biotin-H3K9me3 peptide binding; also: potency is read from the fitted curve at half-maximal effect; nearly all actives have a fitted effect of over 70% in size
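HP1-beta protein (50 nM final) preincubated 30 min at room temperature with biotinylated H3(1-18)K9me3 peptide (50 nM) in PBS pH 7.4, 0.01% Tween-20, then compound added for 30 min. AlphaScreen streptavidin donor/nickel chelate acceptor beads (10 ug/mL final), 30 min dark, luminescence read.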
G9a block: inhibitors of human histone lysine methyltransferase G9a | Q96KQ7 | Potency, µM (series often up to 102 µM), inactives show top-dose activity, negative = inhibition, most hits filed as inhibitors | AID 504332 | 350,000 tested, 8.8% active | G9a H3K9 monomethylation, AlphaScreen, 2 h; also: potency is read from the fitted curve at half-maximal effect; % is scaled to controls: 0 for no effect and ±100 for the full control effect; nearly all actives have a fitted effect of over 75% in size
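Readings reflect AlphaScreen signal from monomethyl-H3K9 antibody detection. HMT at 20 nM; substrate b-H3K9 500 nM; cofactor SAM 20 uM; 2 h RT reaction; compounds tested as titrations in qHTS with 15 min preincubation.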
An asterisk follows results filed as active; ? = inconclusive; . = no result given; [ ] = another dose, or the depositor's remark. Unless noted, calls follow the shape of the dose curve; as a rule, active = well fitted curve in the direction sought with a large enough effect; inconclusive = small, poorly fitted or top-dose-only effect, or another doubt; inactive = no such curve, though single readings can be large; an effect the other way counts as inactive or inconclusive.

SMILES	PLK1 PBD block	BAZ2B inh	JMJD2A Tudor	PI5P4K alpha inh	HP1b binding inh	G9a block
Cn1c(=O)c2c(-c3ccccc3)n3c(c2n(C)c1=O)C(c1ccccc1[N+](=O)[O-])Nc1ccccc1-3 (centres undefined)	.	-4%	-4%	.	47%	-31%[59 µM]
C(=N\N1CCN(Cc2ccccc2)CC1)/c1cccnc1	-3%	-25%	-14%	-4	17%	?
COC(=O)Cn1c(=O)c2cccn2c2ccc(F)cc21	.	6%	4%	.	48%	6%[59 µM]
CC1Oc2ccccc2C=C1/C=N/Nc1ccc(C(=O)O)cc1 (centres undefined)	24µM*	-30%	-10%[11.4 µM]	-29	-14%	?
CC(C)c1ccc(C(=O)Nc2ccc(N3CCOCC3)cc2)cc1	-6%	-10%	-13%	-4	23%	50µM*
COc1ccc(CNC(=O)CSc2nc(SC)ns2)cc1	-9%	-7%	-13%	0	22%	45µM*
CCC(C)[C@H](NC(=O)N1CC(=O)Nc2ccccc21)C(=O)N[C@@H](Cc1c[nH]c2ccccc12)C(=O)O (some centres undefined)	-3%	?	-5%	2	34%	-46%
CCOC(=O)CN1C(=O)c2cccnc2Oc2ccccc21	.	5%	8%	.	35%	6%[59 µM]
Oc1ccc(Nc2nc3ccccc3nc2Nc2ccc(O)cc2)cc1	-27%	50µM*	?	-21	?	10µM*
CCOC(=O)C1CCN(CC(C)(C)NS(=O)(=O)c2ccccc2)CC1	5%	-27%	1.8µM*	1	79µM*	?
O=C(c1nc2ccc(Cl)cn2c1CNCCc1cnccn1)N1CCCCCCC1	-1%	-2%	-5%	-3	37%	81%
Cc1nnc(SCC(=O)Nc2ccc(N3CCOCC3)cc2)o1	-5%	12%	-26%	0	17%	50µM*
Cc1nn(-c2nnc(C)c(=O)[nH]2)c(C)c1SCC(=O)Nc1ccc(F)cc1	?	50µM*	32µM*	-2	17%	?
Cc1ccc(S(=O)(=O)N2CCN(C(=O)COC(=O)CNC(=O)c3ccc(Cl)cc3Cl)CC2)c(C)c1	-20%	.	25µM*	-4	-2%	.
CCc1ccccc1OC[C@@H](O)CN[C@H]1CCCc2ccccc21	2%	?	40µM*	21	9%	4µM*
Cc1[nH]c(C(=O)O)c(C)c1C(=O)OC(C)C	-10%	3%	-6%	-6	5%	-22%
O=C(CCc1nc2ccccc2s1)NC1CCOC1=O (centres undefined)	24µM*	14%	-9%[11.4 µM]	?	-11%	40%[59 µM]
COc1ccc(/C=C2\SC(=S)N(CCCC(=O)N3CCOCC3)C2=O)cc1	-10%	.	50µM*	12	-36%	.
O=C(C1CC(=O)N(c2ccc3c(c2)OCCO3)C1)N1CCN(c2ccccc2)CC1 (centres undefined)	-13%	50µM*	?	?	-17%	?
C#CCOCCOCCOCCNc1nc(N2CCN(C(=O)C([C@@H](C)CC)n3cc(C(N)COC(=O)C(F)(F)F)nn3)CC2)nc(N2CCN(C(=O)[C@H](CCCCN)n3cc(C(N)[C@H](C)CC)nn3)CC2)n1 (some centres undefined)	-2%	.	56µM*	0	18%	.
O=c1[nH]cc(S(=O)(=O)N2CCN(c3ccc(F)cc3)CC2)c(=O)[nH]1	-7%	.	.	-2	.	.
CCOc1ccc(NC(=O)Cn2c(=O)oc3cc(S(=O)(=O)NC4CCCC4)ccc32)cc1	.	-33%	-21%	.	43%	5%[59 µM]
O=C(N/C(=C/c1ccc([N+](=O)[O-])cc1)C(=O)N1CCCC1)c1ccccc1	5%	-4%	-7%	-2	-19%	22%
COc1ccc(NCCC(O)c2ccc(Cl)cc2)cc1 (centres undefined)	-5%	45µM*	56µM*	4	?	?
CC(C)N(Cc1ccccc1)C(=O)/C=C/c1ccccc1[N+](=O)[O-]	-10%	?	-24%	-1	2%	10%[12.7 µM]
SMILES	PLK1 PBD block	BAZ2B inh	JMJD2A Tudor	PI5P4K alpha inh	HP1b binding inh	G9a block
Cc1ccc(-c2nn(-c3ccccc3)cc2/C=C/C(=O)Nc2nccs2)cc1	-7%	-4%	10%	3	25%	38%[59 µM]
CCn1c(C)c(C)c2cc(C(=O)NCCN3CCCCCC3)ccc21	-17%	22µM*	45µM*	1	-6%	50µM*
Oc1ccc(Nc2nc(-c3cccnc3)cs2)cc1	-9%	?	?	1	-15%	40µM*
S=c1[nH]nc(-c2cccs2)n1/N=C/c1cn(-c2ccccc2)nc1-c1ccccc1	-17%	?	?	-8	?	12%[59 µM]
CCCOc1ccc(NC(=O)CC2C(=O)N(c3cccc(OC)c3)C(=O)N2Cc2cccs2)cc1 (centres undefined)	.	-17%	-5%	.	23%	?
O=C(O)c1cccc(Nc2cc(Cl)c3nonc3c2[N+](=O)[O-])c1	12µM*	-17%	-11%	-26	39%	32µM*
CC1(C(=O)NCc2ccccc2)CSCC(=O)N1Cc1ccco1 (centres undefined)	-8%	.	.	8	.	.
CC1=NOC(=O)/C1=C\c1ccc(-c2ccc(Br)cc2)o1	0.6µM*	11µM*	?	?	-23%	5µM*
CCOc1cc(-c2nc(-c3ccc(-c4ccc(OC)cc4)nc3OC)no2)cc(OCC)c1OCC	.	1%	8%	.	35%	5%[59 µM]
COc1ccc(-n2c(=O)c3c(c4cc(OC)ccc4n3C)n(Cc3ccc(F)cc3Cl)c2=O)cc1	.	-13%	-9%	.	10%	1%[59 µM]
COC(=O)c1ccc(N2NC(=O)/C(=C/c3cc(OC)c(O)c(OC)c3)C2=O)cc1	19%	45µM*	?	-29	?	2.8µM*
Cc1ccc(NS(=O)(=O)c2ccc(NC(=O)C3CC3)cc2)c(C)c1	2%	-5%	-10%	-1	26%	-3%
O=C(c1cc2ccccc2o1)N1CCN(c2ccccn2)CC1	1%	?	3%	-7	?	1%
O=C(NCCc1ccc(Cl)cc1Cl)c1ccc2nc[nH]c2c1	1%	-3%	-3%	3	58%	.
COc1ccc(Br)cc1/C=C(\C(=O)O)c1ccc(S(=O)(=O)N2CCCC2)s1	?	.	89µM*	-28	-10%	.
CC(O)CNCCCOc1ccccc1OCc1ccccc1 (centres undefined)	-9%	50µM*	3.2µM*	6	-32%	13µM*
COc1ccccc1Nc1c2c(nc3ccc(NC(=O)c4ccccc4F)cc13)CCCC2	.	?	?	.	0%	?
CSc1nc2sc3c(c2c(=O)n1C1CCCCC1)CCN(C)C3	-1%	-29%	-35%	-5	46%	50µM*
CCOc1ccc(NC(=O)c2ccc3c(c2)N(Cc2ccc(F)cc2)C(=O)CS3=O)cc1 (centres undefined)	-5%	-24%	-13%	-5	45%	-18%[59 µM]
